# An excerpt weighted towards active compounds, which were near 13% of everything screened.
# HCMV antiviral = human cytomegalovirus inhibition. HFF cells, HCMV-luciferase reporter, 72 h; hits give low values. AID 1259415. 410,000 tested, 4.5% active. activity change, negative = inhibition, % at 57.5 µM; in the data active means activity change below about -60%; inconclusive means no clear call, values can overlap the other calls; inactive means above about -39%
#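 Screen run at 2 compound doses on HFFs infected with reporter HCMV, MOI 1 PFU/cell. Luciferase activity from cell lysates at 72 h post infection gave inhibition relative to buffer-only and Salinomycin wells.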
# Pf growth 96h = P. falciparum growth inhibition at 96 hours; P. falciparum luciferase reporter growth, 96 h; Potency, µM (titrated, usually from 28.7 µM), most hits filed as inhibitors; 320,000 tested, 6.9% active
#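 Plates of compound plus infected erythrocytes (2% hematocrit, 0.05% parasitemia final) incubate 96 hours, 37 C, 5% CO2. Detection reagent added; reduced luminescence from the parasites' luciferase reporter flags inhibition.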
# HCV inhibitor = blocks hepatitis C virus. Huh7.5.1 HCVcc-Cre infection, luciferase reporter, 44 h. Potency, µM (top dose mostly 41.8 µM), hits mostly inhibitors. 340,000 tested, 3.4% active. AID 651820
#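 Reporter virus HCVcc-Cre (~0.5 moi) infects cells exposed to compound; seeding density 1,000 cells/well with 4 h settling beforehand. Luminescence, 15 sec read, taken 44 h post-infection following a 15 min RT substrate incubation.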
# Pf growth 48h = P. falciparum growth inhibition at 48 hours (one generation) | P. falciparum luciferase growth in erythrocytes, 48 h | 310,000 tested, 5.9% active | AID 504832 | Potency, µM (titrated, usually from 28.7 µM), actives largely listed as inhibitors
#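 Erythrocytes infected with P. falciparum carrying an integrated firefly luciferase reporter (2% hematocrit, 0.1% parasitemia final) were exposed to compounds in RPMI 1640 with 0.5% Albumax at 37 C, 5% CO2. Growth inhibition was scored as reduced luminescence.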
# A number is an active result; - = inactive; ? = inconclusive; . = no result shown. Unless noted, the call rests on the fitted dose curve; in most records, active means well fitted inhibition curve with a large enough effect; inconclusive means small, poorly fitted or top-dose-only effect, or another doubt; inactive means no such curve, though single readings can be large or run the other way.
SMILES,HCMV antiviral,Pf growth 96h,HCV inhibitor,Pf growth 48h
O=[N+]([O-])/C=C/c1cn(Cc2ccccc2)c2ccccc12,-104,-,-,?
Cc1cc(C(=O)Nc2ccc(S(=O)(=O)N3CCOCC3)cc2)c(C)o1,-,-,-,-
CCOc1ccccc1NC(=O)CSc1ccc(-c2sc(C)nc2C)nn1,?,10µM,?,?
CC(NC(=O)C(Cc1ccccc1)NC(=O)c1ccccc1)C(=O)O (centres undefined),-,-,-,-
Cc1oc2c(c1C(=O)c1ccccc1)C(=O)C(=O)c1ccccc1-2,-103,13µM,10µM,9.3µM
CCOc1ccccc1-c1noc(CCC(=O)Nc2cccnc2)n1,-,8.28µM,-,-
CCOC(=O)c1cc(-c2ccc(OC)cc2)n(CCC(=O)NCCc2ccccc2)c1C,-,.,.,.
CCCS(=O)(=O)NCCc1sc2nc(-c3ccc(Cl)cc3)nn2c1C,-66,.,.,.
Cc1ccc(NC(=O)c2cc(N3C(=O)C=CC3=O)ccc2N2CCOCC2)cc1,?,-,10µM,-
CCOc1ccc(-n2nc(C(=O)N3CCN(CC)CC3)c3ccccc3c2=O)cc1,-,?,-,4.1µM
COc1ccccc1S(=O)(=O)Cc1ccc(C(=O)N2CCN(c3ccccc3)CC2)o1,-,-,-,?
COc1cc(-c2nc(SCC(=O)Nc3ccc(C)cc3)c(-c3ccc(F)cc3)[nH]2)cc(OC)c1OC,-61,.,.,.
Cc1cccc(S(=O)(=O)c2cn(Cc3ccccc3)c3cc(N4CCCCC4)c(F)cc3c2=O)c1,-,.,.,.
NNc1ccc(Cc2ccc(Cl)cc2Cl)nn1,-69.8,?,?,-
Cc1cccc(N2CCN(C(=O)COc3ccc4ccc(=O)oc4c3)CC2)c1C,?,?,11.2µM,-
COc1ccc2c(c1)c(=O)c(C(=O)c1ccc(C)c(C)c1)cn2CC(=O)Nc1ccc2c(c1)OCCO2,-,.,.,.
COc1ccc(NC(=O)CN2CCN(c3nc(-c4cccc(OC)c4)cs3)CC2)cc1,-,-,?,8.3µM
O=[N+]([O-])c1ccc2c(c1)C(=NO)c1cc(Cl)c(Cl)cc1-2,?,.,11µM,.
CN(C)c1ccc(/C=C(\C#N)c2nc(-c3ccc(Cl)c(Cl)c3)cs2)cc1,-,.,.,.
CC(=O)N1CCN(CCN(CC2C(C)C=C(C)CC2C)C(C)=O)CC1 (centres undefined),-,.,-,-
Cn1c(=O)c2c(-c3ccccc3)n(-c3cccc(C#N)c3)cc2n(C)c1=O,-,.,.,.
O=C(NCc1ccc2c(c1)CCN2C(=O)c1ccccc1)c1ccco1,-,.,.,.
CCCCCC(=O)Nc1cccc(-c2nc3ncccc3o2)c1,-,.,?,?
Cc1c(C)c2ccc(OCc3ccc(C(=O)O)o3)c(C)c2oc1=O,-101,.,-,-
CCOC(=O)C1CCCN(c2ncnc3c2nnn3C)C1 (centres undefined),-,.,.,.
SMILES,HCMV antiviral,Pf growth 96h,HCV inhibitor,Pf growth 48h
CC[n+]1c(/C=C/C=C/c2ccc(N(C)C)cc2)sc2ccccc21,-110,-,2.8µM,-
c1ccc2c(CCNc3ncnc4nc[nH]c34)c[nH]c2c1,?,?,7.1µM,-
CC(CCc1ccccc1)NC(=O)COC(=O)c1ccc(NC(N)=O)cc1 (centres undefined),-71.0,-,-,?
Cc1cc(C)cc(OCc2nc(-c3cccnc3)no2)c1,-,-,-,-
Cc1ccc(S(=O)(=O)N2CCN(c3nc(CN4CCCC4)nc4sc(C)c(C)c34)CC2)cc1,-,?,?,4.7µM
CCCN1C(=O)C2(c3ccccc31)c1c(oc3ccc(C)cc3c1=O)C(=O)N2CCOC (centres undefined),-,.,.,.
CCOc1cccc(CC(=O)Nc2ccc3nc(N4CCCCC4)cc(C)c3c2)c1OCC,-,.,.,.
CC(C)CNC(=S)N1CCC(Cc2ccccc2)CC1,-,15µM,-,?
COc1ccc2nc(N3CCN(C(=O)CS(=O)(=O)c4ccc(C)cc4)CC3)sc2c1,-64,.,.,.
CCOC(=O)c1[nH]c2ccc(OCC)cc2c1NC(=O)CN1CCN(c2ccccn2)CC1,-,4.7µM,?,7.4µM
Cc1ccc2c(c1)C(c1ccc(F)cc1)N(C(=O)C(C)C)CC(=O)N2 (centres undefined),-105,.,.,.
COc1ccc(S(=O)(=O)N2CCOCC2)cc1NC(=O)c1c(C)noc1C,-,.,.,.

# Assay outcomes from PubChem.
